A selection: hits, their analogues and other compounds. The true share with any hit is near 3.5%.
FBW7 act: human FBW7 E3 ligase activation, primary screen | AlphaScreen FBW7–phospho-cyclin E peptide binding, activator screen | normalized activity (activation), % at 26.1 µM | hit rate 0.13% among 650,000 | AID 1259310; in the data active = normalized activity above about 1.9%;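 note: purified mutant Fbw7 with reduced substrate affinity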
GPR151 activ: activates the human receptor GPR151; AID 1508602; activation, % at 11.2 µM; PathHunter beta-arrestin GPR151 cells, luminescence; hit rate 1% among 650,000; Q8TDV0; in the data active = activation above about 4.9%;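 note: 0% = median of compound wells and 100% = cells with positive control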
Target sequence (Q8TDV0 whole entry, looked up): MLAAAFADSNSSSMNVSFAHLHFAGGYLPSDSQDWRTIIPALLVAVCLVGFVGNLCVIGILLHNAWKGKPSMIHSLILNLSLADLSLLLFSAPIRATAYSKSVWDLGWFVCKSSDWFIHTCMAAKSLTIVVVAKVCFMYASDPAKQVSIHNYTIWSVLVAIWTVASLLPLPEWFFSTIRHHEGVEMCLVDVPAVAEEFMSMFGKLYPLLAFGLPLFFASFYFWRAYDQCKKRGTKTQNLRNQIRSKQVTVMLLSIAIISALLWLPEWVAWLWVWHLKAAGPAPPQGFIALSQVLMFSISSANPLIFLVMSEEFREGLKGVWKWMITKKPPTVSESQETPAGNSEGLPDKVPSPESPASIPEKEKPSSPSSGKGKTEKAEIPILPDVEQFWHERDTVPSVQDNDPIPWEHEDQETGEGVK
TEAD-YAP inh: TEAD-YAP interaction inhibition; HEK-TIYL cells, TEAD-Gal4/YAP UAS-luciferase luminescence; hit rate 1.4% among 640,000; inhibition, % at 9.12 µM; in the data active = inhibition above about 32%;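 note: 0% = median of test compound wells and 100% = reference inhibitor wells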
MITF primary: inhibitors of human MITF. AlphaScreen MITF homodimerization, bead proximity signal. inhibition, % at 2.6 µM. hit rate 0.91% among 650,000; in the data active = inhibition above about 50%;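 note: 0% = vehicle wells with protein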
* hit, by the source's call.

`CCN(CC)C(=O)/C(=C/c1ccc2c(c1)OCO2)NC(=O)c1ccc(OC)cc1` gave FBW7 act -0.2, GPR151 activ -0.4, TEAD-YAP inh -21.2 and MITF primary 12.7.
`Cc1ccc(/C=N/NC(=O)c2nc3nc(C)cc(C)n3n2)cc1` gave FBW7 act 0.0, GPR151 activ -1.2, TEAD-YAP inh -13.9 and MITF primary -6.6.
`COc1cc(Nc2nc(NCCN(C(C)C)C(C)C)c3ncn(-c4ccsc4)c3n2)cc(OC)c1OC` gave FBW7 act -0.1, GPR151 activ -0.7, TEAD-YAP inh 8.8 and MITF primary -3.3.
Screening CCOc1ccc(S(=O)(=O)NCc2ccncc2)cc1C returned FBW7 act 0.0, GPR151 activ 0.0, TEAD-YAP inh 54.9* and MITF primary -2.1.
Screening O=C(Nc1ccc2[nH]ncc2c1)c1cccnc1OC1CCN(Cc2ccccc2)CC1 returned FBW7 act -0.2, GPR151 activ 0.4, TEAD-YAP inh -0.7 and MITF primary -2.1.
`CCCCc1ccc(C2=N/C(=C\c3ccc(C)cc3)C(=O)O2)cc1` gave FBW7 act -0.1, GPR151 activ -0.3, TEAD-YAP inh -3.9 and MITF primary -6.0.
For Cc1ncn(-c2ccc(Nc3nccc(-c4ccc(C#N)c(N5CCN(C)CC5)c4)n3)cc2)n1 the results were FBW7 act -0.2, GPR151 activ -1.9, TEAD-YAP inh 51.0* and MITF primary -2.1.
Cc1nc(NCCC2=CCCCC2)c2c3c(sc2n1)CCC3 was read as FBW7 act -0.1, GPR151 activ -0.8, TEAD-YAP inh 3.5 and MITF primary -6.3.
CCCCc1ccc(N=Cc2nc(-c3ccc(CCCC)cc3)oc2O)cc1 was read as FBW7 act 0.0, GPR151 activ -0.8, TEAD-YAP inh -4.0 and MITF primary 0.8.
O=C(c1ccccc1-c1ccccc1)N1CCN(c2ccccn2)CC1 was read as FBW7 act 0.0, GPR151 activ -0.7, TEAD-YAP inh 52.0* and MITF primary 19.1.
For COc1ccc(NC(=S)NNc2ccc(C(=O)O)cc2)cc1 the results were FBW7 act -0.3, GPR151 activ -0.5, TEAD-YAP inh 39.5* and MITF primary 1.9.
For COCCCNC(=O)c1ccc(OC(C)=O)cc1 the results were FBW7 act 0.0, GPR151 activ 0.1, TEAD-YAP inh 3.7 and MITF primary -2.5.
For O=C1Nc2ccccc2C1(O)C/C(=N/O)c1ccc(Cl)cc1 (centres undefined) the results were FBW7 act -0.1, GPR151 activ 2.2, TEAD-YAP inh -2.3 and MITF primary -10.1.
`COc1ccc(CCNc2cc(C)nc(Nc3ccncc3)n2)cc1` gave FBW7 act -0.1, GPR151 activ 1.4, TEAD-YAP inh -3.7 and MITF primary -3.5.
CN1CCC(Oc2ccnc(C(=O)Nc3ccc4[nH]ncc4c3)c2)CC1 was read as FBW7 act 0.8, GPR151 activ -1.1, TEAD-YAP inh 10.4 and MITF primary 10.5.
Screening O=C(O)c1cccc(COc2ccc(CO)cc2)c1 returned FBW7 act -0.2, GPR151 activ -7.7, TEAD-YAP inh 79.0* and MITF primary -21.4.
`COc1cc(OC)cc(C(=O)N2CCN(Cc3cccc(Oc4ccccc4)c3)CC2)c1` gave FBW7 act -0.1, GPR151 activ 2.1, TEAD-YAP inh -3.0 and MITF primary 37.3.
For CC(C)C(=O)NC(c1ccc(Cl)cc1)c1ccc2cccnc2c1O (centres undefined) the results were FBW7 act -1.6, GPR151 activ 1.1, TEAD-YAP inh 85.2* and MITF primary 12.2.
Screening O=C(NCc1ccco1)c1cc(-c2ccc(Br)cc2)on1 returned FBW7 act -0.1, GPR151 activ -0.6, TEAD-YAP inh -13.6 and MITF primary -3.0.
For CS(=O)(=O)c1ccc(Sc2nc3ccccc3s2)c([N+](=O)[O-])c1 the results were FBW7 act -0.1, GPR151 activ 0.2, TEAD-YAP inh 64.4* and MITF primary 4.5.
Screening O=C(O)CCCN1C(=O)CSC1=S returned FBW7 act -0.1, GPR151 activ 1.8, TEAD-YAP inh 57.3* and MITF primary 0.1.
Screening CCC(=O)c1ccc(OCC(O)CN2CCN(c3ccccc3OC)CC2)cc1 (centres undefined) returned FBW7 act -0.2, GPR151 activ 2.4, TEAD-YAP inh 3.9 and MITF primary -0.8.
Screening COc1ccc(/C=C/c2cc(C(=O)O)c3ccccc3n2)cc1 returned FBW7 act -0.1, GPR151 activ -1.5, TEAD-YAP inh 60.3* and MITF primary 0.6.
Screening COc1cc(OC)nc(NC(=O)Nc2ccc(Cl)c(Cl)c2)n1 returned FBW7 act 0.2, GPR151 activ 1.6, TEAD-YAP inh 5.4 and MITF primary 22.3.
Screening COc1cc(S(=O)(=O)N2CCc3ccccc32)c(OC)cc1Cl returned FBW7 act 0.4, GPR151 activ 0.6, TEAD-YAP inh 45.3* and MITF primary -3.2.

Assay outcomes as filed in PubChem.
